The list is not random: actives were taken first. Their share in the collection is about 6.3%.
MPTP block: blocks calcium-induced mitochondrial swelling; AID 602449; inhibition, % at 10 µM; 1.4% of 360,000 active; isolated mouse mitochondria, Ca2+ swelling absorbance, 30 min;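 active means inhibition of 50% or more, scaled per plate between neutral and stimulator controls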;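 further: 0% = DMSO wells given calcium and 100% = 1 mM EGTA wells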
TIM10 inh: inhibits growth of TIM10 yeast strain | S. cerevisiae TIM10 strain growth, BacTiter-Glo luminescence, 24 h | inhibition, % at 10 µM | 1.4% of 330,000 active;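 active means inhibition of 40% or more at the single tested concentration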;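 further: wild-type TIM10 isogenic control strain grown at permissive 25 °C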
tim10-1 inh: inhibits growth of tim10-1 mutant yeast; S. cerevisiae tim10-1 ts strain growth, BacTiter-Glo, 24 h; 2.2% of 330,000 active; inhibition, % at 20 µM;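 active means inhibition of at least 40%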;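 further: mutant grown at 25 °C; 0% = DMSO wells with yeast and 100% = wells holding no yeast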
tim23-1 inh: growth inhibitors of tim23-1 mutant yeast; S. cerevisiae tim23-1 growth, BacTiter-Glo luminescence, 24 h; inhibition, % at 20 µM; 1.3% of 330,000 active;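 active means growth inhibition of the mutant yeast at or above 50%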;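 further: temperature-sensitive mutant grown at 25 °C; plate controls were DMSO-treated mutant yeast for no effect and medium wells lacking yeast for full effect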
Mdm2-MdmX inh: inhibitors of human Mdm2/MdmX interaction; SaOS-2 split-luciferase Mdm2/MdmX complementation, luminescence; inhibition, % at 8 µM; 3% of 330,000 active;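 active means inhibition of at least 50% at 8 µM in the primary screen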
Mdm2 MdmX conf: confirmation of human Mdm2/MdmX interaction inhibitors | Mdm2-MdmX binding, luminescent assay | shares compounds with Mdm2-MdmX inh | AID 489028 | 55% of 10,000 active | inhibition, % at 8 µM; in the data active means inhibition above about 40%
Full FLuc ctr: inhibits full-length luciferase, flagging false Mdm2/MdmX hits; shares compounds with Mdm2-MdmX inh; SaOS-2 full-length luciferase counterscreen, luminescence; inhibition, % at 8 µM; 77% of 6,200 active; AID 504607;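 active means mean inhibition at 8 µM reaching about 37%, which flags the compound as non-specific, limit read from the data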;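 further: p53-null SaOS-2 cells with luciferase driven by a doxycycline-inducible promoter; compound on cells about two nights before reading with doxycycline added after day one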
An asterisk follows results filed as active; x = no result shown.

SMILES	MPTP block	TIM10 inh	tim10-1 inh	tim23-1 inh	Mdm2-MdmX inh	Mdm2 MdmX conf	others
O=C(Nc1ccc(Cl)cc1)c1nc[nH]c1C(=O)NCCCNC(=O)c1[nH]cnc1C(=O)Nc1ccc(Cl)cc1	x	12	-1	28	97*	-5
O=C(NCc1ccccc1)c1cccc(NC(=O)C2CC2)c1	0	x	x	x	x	x
CCN(CC)CCNC(=O)c1c(C)n(-c2ccccc2)c2cc(Br)c(OC)cc12	0	3	29	15	81*	38	Full FLuc ctr=38*
O=C(Nc1cccc(-c2cccc(Cl)c2)c1)C1CCN(Cc2ccccn2)CC1	-1	26	28	29	37	x
COc1cc(C#Cc2c(C=O)n(C)c3ccccc23)cc(OC)c1	0	13	13	22	66*	39	Full FLuc ctr=78*
O=C(NNC(=O)c1ccncc1)Nc1cccc([N+](=O)[O-])c1	-2	-4	-12	2	-13	x
Cc1cc(C(C)(C)C)cc(C)c1CCNC(=O)c1c(C)noc1C	0	12	27	19	-5	x
O=C(CCl)N1c2ccccc2CCc2ccccc21	0	26	8	34	100*	50*	Full FLuc ctr=12
Cc1cc(SCc2ccccc2Cl)nc(=O)[nH]1	0	0	-12	8	10	x
CCN(C[C@H]1N[C@@](Cc2ccccc2)(C(=O)OC)[C@H]2C(=O)N(Cc3ccccc3)C(=O)[C@@H]12)C(=O)Nc1ccc(F)cc1	1	8	2	6	37	x
CC1(C)Cc2c(c(N3CCOCC3)nc3sc4c(NCc5ccccc5)nnnc4c23)CS1	4	22	29	8	94*	6
CN(C(=O)COC(=O)c1cccs1)c1ccccc1	0	x	x	x	x	x
CCN1CCN(C(=O)CCCCCn2c(=O)[nH]c3cc(C(=O)OC)ccc3c2=O)CC1	0	-7	2	3	10	x
c1ccc(-c2noc(-c3ccncc3)n2)nc1	0	-3	-1	7	-2	x
COc1ccc(C2c3ccc4ccccc4c3Oc3ncn4nc(Cc5ccccc5)nc4c32)cc1OC (centres undefined)	2	-3	20	10	33	x
COC1OC(c2ccccc2)=C(c2cnc(N)nc2)c2ccc(F)cc21 (centres undefined)	-2	x	x	x	x	x
CC(C)(C)C(=O)NC(c1ccccc1)c1c(O)ccc2ccccc12 (centres undefined)	15	29	9	10	-20	x
O=C(NNC(=O)c1cc2cc3ccccc3nc2s1)c1cccc(Cl)c1	1	-1	1	19	57*	36	Full FLuc ctr=109*
O=C1Nc2ccccc2-n2nnnc2C1N1CCc2ccccc2C1 (centres undefined)	3	x	x	x	x	x
COC(=O)c1cccc(N2C(=O)C[C@](Sc3ccc(C)cc3)(C(=O)OC)[C@H]2c2ccccc2)c1	0	x	x	x	x	x
O=C(CSc1nc2ccc(Nc3nc(N4CCOCC4)nc(N4CCOCC4)n3)cc2s1)Nc1ccccc1Cl	1	0	4	-17	89*	38	Full FLuc ctr=88*
COc1ccc(NC(C)C(=O)N/N=C/c2c(O)ccc3ccccc23)cc1 (centres undefined)	1	9	-16	13	65*	56*	Full FLuc ctr=39*
CC1(C)CC2CC(C)(CN2C(=O)c2cc(-c3ccccc3O)on2)C1 (centres undefined)	3	18	16	33	64*	36	Full FLuc ctr=67*
N#C/C(=C\c1ccc(C(=O)O)cc1)c1ccccn1	0	8	6	3	-25	x
CC(C)C[C@H](NC(=O)c1[nH]cnc1C(=O)N[C@@H](Cc1ccccc1)C(=O)OC(C)(C)C)C(=O)OC(C)(C)C	-1	26	17	19	80*	22
SMILES	MPTP block	TIM10 inh	tim10-1 inh	tim23-1 inh	Mdm2-MdmX inh	Mdm2 MdmX conf	others
COC(=O)c1cc(=O)n(Cc2ccc3c(c2)OCO3)c(=Nc2ccc(F)cc2)s1	0	17	10	15	57*	31
O=C(CSc1nnnn1C1CCCCC1)Nc1ccccc1F	0	-12	10	17	27	x
CC(=O)c1ccc(NC(=O)c2cc(CC(C)C)nc3ccccc23)cc1	1	-9	6	11	58*	66*	Full FLuc ctr=34
NC(=O)C1CCN(C(=O)CN2C(=O)c3ccccc3S2(=O)=O)CC1	-3	-15	3	-16	10	x
Cc1cccc2cc(C#N)c(SCC(=O)NNC(=O)Cc3ccccc3)nc12	0	-24	6	-7	78*	-2
CCc1cc2c(C)ccc(C)c2nc1SCC(=O)Nc1c(C)[nH]c(=O)[nH]c1=O	1	12	4	25	-12	x
CCCCN(CC)CCCNC(=O)c1cn(CC)c2ccc(S(=O)(=O)N3CCc4ccccc4C3)cc2c1=O	-3	-6	-30	8	57*	22
O=[N+]([O-])c1cccc2c1ccc1ncccc12	-1	3	-7	39	56*	34
CSc1ncnc2[nH]ccc12	0	x	x	x	x	x
Cc1sc2ncnc(NCC(c3ccccc3)N(C)C)c2c1C (centres undefined)	4	15	-5	6	-19	x
O=C(c1[nH]c(C(F)(F)F)nc1-c1ccccc1)N1CCN(Cc2c(F)cccc2Cl)CC1	-1	x	x	x	x	x
CC(=O)c1cccc(NC(=O)C2Cc3c(-c4cccc(F)c4)ccnc3O2)c1 (centres undefined)	2	x	x	x	x	x
CC(=O)NCCCNC(=S)NCCCN(Cc1ccc(Cl)cc1)c1ccc(Br)cn1	0	x	x	x	x	x
Cc1ccc(Nc2c(-c3ccccn3)nc3cccc(C)n23)cc1	4	22	-35	41	87*	91*	Full FLuc ctr=21
Clc1ccccc1-c1cnc2sc(NCc3ccc4c(c3)OCO4)nn12	1	x	x	x	x	x
Cc1ccc(S(=O)(=O)CCC(=O)Nc2nc(-c3ccccn3)cs2)cc1	0	-12	9	13	67*	29
CCOC(=O)N1CCN(Cc2nc3ccc([N+](=O)[O-])cc3c(=O)n2-c2ccccc2F)CC1	-1	7	36	27	52*	41*	Full FLuc ctr=75*
CC(=O)Nc1ccc(C(=O)CCl)cc1	0	20	2	31	67*	29
Cc1ccc(C(=O)N2CCCCC2)cc1NC1=C(Cl)C(=O)N(Cc2ccccc2)C1=O	0	29	32	45	56*	50*	Full FLuc ctr=64*
COc1cccc(/C=C/c2ccc3cccc(O)c3n2)c1OC	0	17	23	17	70*	-95
N/C(=N\OC(=O)c1ccc(Cl)c([N+](=O)[O-])c1)c1ccccn1	-1	-12	29	14	67*	46*	Full FLuc ctr=91*
Cc1cccc(NC(=O)c2nc[nH]c2C(=O)NCCCNC(=O)c2[nH]cnc2C(=O)Nc2cccc(C)c2)c1	0	10	-1	4	73*	63*	Full FLuc ctr=43*
c1ccc(N2[C@@H]3c4ccccc4C[C@H]2c2ccccc23)cc1	3	x	x	x	x	x
O=C(Nc1ccon1)c1csc2c1CCCC2	-1	25	28	28	6	x
CCOc1ccc(-n2c(SCC(=O)Nc3ccc(Br)cc3)nc3n[nH]c(C)c3c2=N)cc1	6	0	4	-6	53*	41*	Full FLuc ctr=67*
COc1ccc(/C(N)=N/OC(=O)c2ccc(C)c([N+](=O)[O-])c2)cc1OC	-13	21	21	26	0	x

Compound activity as filed in PubChem.
